Most compounds without a hit are left out; they make up all but 0.34% or so of the library.
LMNA splice mod = changes lamin A minigene splicing in HeLa cells; actives 0.01% (n = 200,000); Potency, µM (highest dose often 46.1 µM), inactives show at the highest dose ratio change, negative = inhibition, actives largely listed as inhibitors; HeLa LMNA splicing GFP/RFP minigene ratio, 48 h; active means well fitted inhibition curve with a large enough effect in the signal ratio, with a control signal flat, not every such curve was filed as active; inconclusive means small, poorly fitted or top-dose-only effect, or effect the other way, or a change in a side signal; the % refers to the signal ratio; further: potency means the concentration at half of the fitted maximal effect; on the % scale 0 is the no-effect control and ±100 the full control effect
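S3 HeLa cells stably expressing lamin A-EGFP splicing minigene plus DsRed2, 600 cells/well, 48 h compound exposure at 37C. Laser-scanning cytometry; analysed as GFP (500-530 nm)/RFP (575-640 nm) total intensity ratio; 0.5% DMSO vehicle.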
TCR act = activators of T cell receptors; primary human leukocytes, anti-CD3, IL-2 HTRF, 48 h; Potency, µM (series often up to 9.22 µM), without a hit: at the highest dose activation of IL-2 secretion, most hits filed as activators; 330,000 tested, under 10 active; AID 504894; further: % of control where 0% means no effect
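Using a-CD3 beads without co-stimulation, primary human leukocytes were exposed to compounds for 48 hr. An HTRF IL-2 kit measured the cytokine, with europium-to-d2 energy transfer producing emission at 665nm upon 320nm excitation.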
KinaseGlo FLuc = counter-screen: inhibitors of Kinase-Glo firefly luciferase; actives 0.28% (n = 200,000); AID 1379; Q27757; Potency, µM (top dose mostly 38.3 µM), for inactives: top-dose activity change, negative = inhibition, usual class: inhibitors; Kinase-Glo luciferase, ATP luminescence, 8 min; further: potency means the concentration at half of the fitted maximal effect; on the % scale 0 is the no-effect control and ±100 the full control effect; nearly all actives have a fitted effect of over 60% in size
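Luminescence was the read-out, taken after 8-minute incubation at ambient temperature. Luciferase turned over luciferin with 10 uM ATP in imidazole pH 7.2 buffer containing KCl, MgCl2, Tween 20 and BSA.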
IMPase Li inh = membrane-permeable IMPase blocker, potentiated with lithium; AID 1457; actives 0.35% (n = 210,000); Potency, µM (titrated, usually from 59.4 µM), for inactives: at the highest dose activity, negative = IMPase inhibition, hits mostly inhibitors; CHO-M1 cells, IP1 TR-FRET (IP-One), carbachol + lithium;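 further: IP1 builds up when IMPase is blocked and the TR-FRET signal falls; potency means the concentration at half of the fitted maximal effect; plate controls were basal vehicle for no effect and high inhibitor control for full effect; nearly all actives have a fitted effect of over 50% in size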
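Lithium-sensitised IP1 accumulation assay; M1-expressing CHO cells treated 30 min at 37C with compound. Competitive antibody detection by time-resolved FRET followed a 10 min room-temperature lysis step.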
Numbers without * were called inactive; ? = inconclusive; / = no result shown; ! = a repeat was not active; [ ] = another dose, or the depositor's remark. Unless noted, the call rests on the fitted dose curve; in most records, active means well fitted curve in the direction sought with a large enough effect; inconclusive means small, poorly fitted or top-dose-only effect, or another doubt; inactive means no such curve, though single readings can be large; an effect the other way counts as inactive or inconclusive.

SMILES | LMNA splice mod | TCR act | KinaseGlo FLuc | IMPase Li inh
CC(=O)CSc1nc(-c2cccs2)c(C#N)c(=O)[nH]1 | / | -17% | -1% | 7.9µM*
COc1ccc(-c2cc3nc(C)cc(N)n3n2)cc1 | 14% | -9% | 7.9µM* | -4%[38.3 µM]
Fc1ccc(-c2nnc(NC3=NCCCCC3)o2)cc1 | ? | 7% | 11µM* | -7%[38.3 µM]
COc1ccc(C(=O)N=c2sc3ccccc3n2C)cc1OC | ? | 1% | -3% | 3%
O=C(c1ccco1)N1CCN(Cc2cc(=O)c(OCc3ccc(F)cc3)co2)CC1 | / | -1% | / | /
Cn1c(=O)[nH]c(=O)c2c1nc1n2CC(COc2ccc3ccccc3c2)O1 (stereo not drawn) | / | 7% | / | /
C[C@H]1Cc2c(-c3ccccc3)nc3c(c2CO1)CN(S(=O)(=O)c1ccc2c(c1)OCCN2C)CC3 | -16%[9.22 µM] | / | -7%[7.66 µM] | 9%
COC(=O)c1sccc1NC(=O)Nc1ccccc1F | 2%[46 µM] | 3% | 13µM* | 1%
O=C(c1cc2c(s1)-c1ccccc1OC2)N1CCN(c2ccccc2)CC1 | -4% | 3% | 0% | 7.9µM*
O=C(O)CCC(=O)N1CCN(c2nc(-c3ccccc3)c3cc(Br)ccc3n2)CC1 | / | 1% | / | /
COC(=O)Cn1c(=NC(=O)c2ccc(OC)c(OC)c2)sc2cc(OC)ccc21 | 5% | -14%[46.1 µM] | -1% | 8.9µM*
Cn1ncnc1SCc1cn2cccnc2n1 | / | 1% | 3% | -3%
Cc1nn2c(C)c(C(=O)NC(C)c3ccccc3)cnc2c1-c1ccc(F)cc1 (stereo not drawn) | 12%[46 µM] | / | / | /
CCCn1c(-c2ccc(F)cc2)nc2c(NC3CCN(Cc4ccccc4)CC3)nc(C)nc21 | / | / | -8% | 6%
O=C(c1ccco1)N1CCN(C(=O)c2cc(-c3ccncc3)nc3ccc(Br)cc23)CC1 | / | 1% | / | /
Cc1ccc(S(=O)(=O)N(C)C)cc1NC(=O)CSc1nc2ncc(Cl)cc2[nH]1 | / | 3% | / | /
Cc1n[nH]c(=S)c2nn(-c3ccccc3)c(C)c12 | 2% | / | 2% | 14µM*
Cc1ccc(-c2nnc(SCC(=O)N3CCN(c4ccccc4)CC3)o2)cc1 | 3% | 2% | -3% | 11µM*
Cc1nn2c3ccccc3n(CC(=O)c3cccs3)c2nc1=O | / | 5% | 2% | 4µM*
O=C(O)CCSc1ccc2ccccc2n1 | 3% | -9% | -9% | 14µM*
COc1ccc(C(=O)Nc2cccc3c2C(=O)NC3=O)cc1S(=O)(=O)N1CCOCC1 | 20% | -12% | 4% | 10µM*
Cc1ccc2c(c1)C(N1CCCC1=O)CC(c1ccco1)N2 (stereo not drawn) | 4% | 0% | 11µM* | -2%[38.3 µM]
CCc1ccc(OCC(=O)Nc2ccc(-c3nc4ccccc4o3)c(O)c2)cc1 | ? | 2% | -5% | 5.6µM*
O=c1[nH]c(=S)c2c(n1-c1ccccc1)CCC2 | -4% | -3% | -1% | 10µM*
Cc1cc(-c2nnc(SCC(=O)Nc3cccc(Cl)c3)n2N)n[nH]1 | / | -7% | / | /
SMILES | LMNA splice mod | TCR act | KinaseGlo FLuc | IMPase Li inh
COc1ccc2nc(-c3ccc(N)cc3)[nH]c2c1 | ? | 17%[46.1 µM] | 10µM* | -1%
CCOC(=O)c1cc(C(=O)OCC)c2cc(Br)ccc2n1 | ? | / | -5% | 10µM*
CCc1nn2cc(-c3ccccc3)nc2s1 | 16% | 5% | 10µM* | 3%[38.3 µM]
N#Cc1cc2c(nc1SCc1ccccc1)CCC2 | 5% | -4%[46.1 µM] | 0% | ?
Fc1cccc(NCc2cn3ccccc3n2)c1 | 11% | 0% | ? | 34%[38.3 µM]
CC(C)COc1ccc(C(=O)Nc2nnc(S(=O)(=O)N(C)Cc3ccco3)s2)cc1 | -9%[46 µM] | / | / | /
CCOc1ccc2cc(C(=O)c3ccccc3)c(=O)oc2c1 | -11% | -4%[46.1 µM] | -3% | 25µM*
Cc1ccc(C(=O)N2CCc3ccccc32)o1 | -13% | 0%[46.1 µM] | 13µM* | -2%
CCOc1cccc(C2C(C(=O)c3ccc(C)o3)=C(O)C(=O)N2Cc2ccncc2)c1 (stereo not drawn) | -11% | -5% | 4% | 10µM*
CCCOc1ccc(/C(O)=C2/C(=O)C(=O)N(CCCn3ccnc3)C2c2cccnc2)cc1 (stereo not drawn) | / | 0% | / | /
COc1ccc(C(=O)Nc2cccc(C)c2)cc1S(=O)(=O)N1CCOCC1 | ? | -2% | 10% | 35%[38.3 µM]
CN1/C(=C/C(=O)c2cccs2)Sc2ccccc21 | -3% | / | 14µM* | -14%[38.3 µM]
C=CCOc1cccc(C2C(C(=O)c3ccco3)=C(O)C(=O)N2Cc2ccncc2)c1 (stereo not drawn) | -1% | 5% | 0% | 5%[38.3 µM]
CC(=O)c1ccc(N2CCN(C(=O)c3cc(S(=O)(=O)N4CCOCC4)ccc3C)CC2)cc1 | / | 4% | / | /
Cc1nn(CCc2nn[nH]n2)c2nc(-c3ccc(Br)cc3)cc(C(F)(F)F)c12 | ? | 4% | 2% | 2µM*
COc1ccc2nc(-c3cccc(N)c3)[nH]c2c1 | -10% | 5%[46.1 µM] | 13µM* | 4%
O=C(OCC(=O)c1cccs1)c1ccccc1 | 4% | 1% | 8.9µM* | 10%[38.3 µM]
COc1cc(OC)cc(C(=O)NNC(=O)c2ccccn2)c1 | ? | -5%[46.1 µM] | -2% | 2%
Cc1[nH]nc2c1/C(=N\O)CCC2 | 15%[46 µM] | 1% | -2% | -12%
CCNc1ncc2nc(-c3ccc(Cl)cc3)c(=O)n(C[C@H]3CCCO3)c2n1 | -3% | / | / | 10µM*
Cc1cc(C)c2cc(C(=O)N3CCN(c4ncccc4C(F)(F)F)CC3)[nH]c2c1 | / | 3% | / | /
CN(C)c1ncc2nc(-c3ccc(F)cc3)c(=O)n(CCc3ccccc3)c2n1 | 15% | / | / | 10µM*
COc1ccc(Br)cc1CNC(=O)c1cc(=O)[nH]c2ccc(S(=O)(=O)N3CCCCC3)cc12 | 1%[46 µM] | / | / | /
COc1cccc(CNC(=O)c2c(C)oc3nc(C)nc(N4CCOCC4)c23)c1 | 18%[46 µM] | / | / | /
COc1nc(-c2ccccc2)cc(-c2ccc3c(c2)OCO3)c1C#N | / | 2% | / | /
SMILES | LMNA splice mod | TCR act | KinaseGlo FLuc | IMPase Li inh
O=c1c2oc3ccccc3c2[nH]c(=S)n1-c1ccccc1 | -12% | -14%[46.1 µM] | 5% | 8.9µM*
Nc1nc2ccccc2n1C(=O)c1ccc(F)cc1 | ? | -4% | ? | -6%
Cc1ccc2nc(-c3ccccc3)cn2c1 | -9% | -2% | 8.9µM* | -6%[38.3 µM]
CCC(C)[C@H](NC(=O)N1CCCCCC1)C(=O)OC (stereo partly drawn) | / | -102% | / | /
CCn1c2ccccc2c2nnc(SCC(=O)Nc3c(C)n(C)n(-c4ccccc4)c3=O)nc21 | ? | -11% | 1% | -9%[38.3 µM]
N#Cc1c(-c2ccc3c(c2)OCO3)ccn2nc(-c3cccc(C(F)(F)F)c3)nc12 | ? | -3% | 3% | 13µM*
COc1ccc(CC(=O)NNS(=O)(=O)c2ccccc2)cc1OC | 2%[46 µM] | -6% | -10% | -4%
COc1ccc(NC(=O)CCSc2ccc3ccccc3n2)cc1 | 10% | -6%[46.1 µM] | 4% | -15%
O=C(c1cc2c(s1)-c1ccccc1OC2)N1CCCC1 | -4% | -1% | -1% | -7%[38.3 µM]
Nc1ccccc1C(=O)/C=C/c1ccc2c(c1)OCO2 | ? | 1% | 10µM*! | -20%
COc1cccc(CNC(=O)C2CCC(CNc3nc(=S)[nH]c4ccccc34)CC2)c1 (stereo not drawn) | ? | 6% | 5% | 10µM*
CCn1cc([N+](=O)[O-])c(=O)c2cc(F)c(N3CCOCC3)cc21 | / | -4% | / | /

Source: PubChem BioAssay
